Assay outcomes (PubChem)
This is a sample that favours compounds with a hit; in the whole collection about 1.6% have one here.
VLA-4 inh: inhibition in a human VLA-4 binding assay; inhibition, % (about 7 µM as worked out from the volumes in the protocol); AID 2557; VLA-4 expressing cells, ligand binding flow cytometry; actives 0.2% (n = 330,000); in the data active means inhibition above about 50%
PREPL inh: human PREPL enzyme inhibition | Q4J6C6 | recombinant PREPL, fluorescence polarization activity-based probe | inhibition, % at 5.96 µM | actives 0.68% (n = 320,000); in the data active means inhibition above about 43%
GRK2 aptamer HTS: human GRK2 inhibition via aptamer displacement | inhibition of aptamer binding, % at 10 µM | actives 0.59% (n = 330,000) | bead flow cytometry, FAM-aptamer displacement from GRK2 | AID 488847 | P25098;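 active means inhibition of aptamer binding above 40%, roughly 3 SD of noise, on plates passing a quality check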;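 further: median bead fluorescence of bound FAM aptamer so fluorescent compounds give negative values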
Target sequence (P25098 whole entry, looked up): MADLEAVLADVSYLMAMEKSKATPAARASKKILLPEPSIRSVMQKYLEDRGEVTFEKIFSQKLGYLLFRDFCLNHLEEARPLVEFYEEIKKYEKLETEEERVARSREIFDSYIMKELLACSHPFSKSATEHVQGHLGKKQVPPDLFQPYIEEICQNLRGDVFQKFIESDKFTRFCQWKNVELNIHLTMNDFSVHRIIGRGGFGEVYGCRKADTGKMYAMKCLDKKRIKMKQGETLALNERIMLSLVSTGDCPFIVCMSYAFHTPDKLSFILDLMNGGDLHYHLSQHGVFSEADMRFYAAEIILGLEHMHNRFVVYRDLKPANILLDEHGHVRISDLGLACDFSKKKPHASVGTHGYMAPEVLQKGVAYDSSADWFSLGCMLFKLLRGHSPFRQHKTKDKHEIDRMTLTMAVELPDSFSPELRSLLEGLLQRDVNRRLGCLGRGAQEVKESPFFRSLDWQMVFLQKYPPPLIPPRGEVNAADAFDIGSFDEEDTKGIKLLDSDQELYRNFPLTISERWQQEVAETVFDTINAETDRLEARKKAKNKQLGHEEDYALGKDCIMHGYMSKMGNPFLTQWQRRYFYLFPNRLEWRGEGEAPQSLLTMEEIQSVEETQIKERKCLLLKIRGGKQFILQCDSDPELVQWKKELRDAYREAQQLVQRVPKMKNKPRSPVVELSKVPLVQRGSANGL
GASC-1 inh: human JMJD2C demethylase inhibition; GST-JMJD2C(1-420) H3K9me3 demethylation, DELFIA europium; inhibition, % at 2.35 µM; actives 0.069% (n = 330,000); AID 2099;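 active means more than half of a compound's replicate wells show inhibition beyond 50%, single wells judged on their own value; inconclusive means some, but no more than half, of replicates pass 50% inhibition; inactive means no replicate passes 50% inhibition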;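 further: signal counts dimethyl H3K9 product captured on neutravidin plate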
Pemphigus Ab inh: blocks pemphigus antibody binding to human desmoglein-3. actives 0.48% (n = 310,000). binding (percent of control), % at 10 µM. DSG3-coupled beads, scFv-anti-DSG3-GFP binding, flow cytometry; stronger effect = lower value. P32926;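 active means binding more than 3 SD below its plate's average and above zero; inconclusive means below that plate limit but binding exactly zero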;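 further: hits lower antibody fragment binding to DSG3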
GRK2 CP1: confirmation of human GRK2 inhibitors displacing RNA aptamer; shares compounds with GRK2 aptamer HTS; bead-bound GRK2, FAM-aptamer displacement, flow cytometry; aptamer displacement, % at 10 µM; actives 4% (n = 2,000); AID 504451;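 active means aptamer displacement above 40%, near three times the noise of non-fluorescent compounds, on plates passing quality checks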;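 further: negative values mostly reflect intrinsic compound fluorescence rather than true enhancement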
Aptamer quench 1: counter-screen for GRK2 aptamer inhibitors: fluorescent aptamer quenchers; 110 tested, under 10 active; AID 504521; Fluorescent RNA aptamer beads, quenching, flow cytometry; stronger effect = higher value; fluorescence change (kMESF span), kMESF (no concentration beside the values); shares compounds with GRK2 aptamer HTS;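 active means compounds whose bead fluorescence drops by more than 37 kMESF across the dose range, marking them as dye quenchers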
Aptamer quench SP: aptamer fluorescence quenching in GRK2 counter-screen; 2,000 tested, under 10 active; Carboxyfluorescein RNA aptamer on beads, flow cytometry quenching; stronger effect = lower value; AID 504580; fluorescence response (% of DMSO), % at 10 µM; shares compounds with GRK2 aptamer HTS;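 active means compounds that quench the bead-bound fluorescent RNA probe, cutting fluorescence to under half of the solvent control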;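 further: counterscreen run without GRK2 so only probe quenching by compound is measured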
GRK2 confirm 2: confirmation of human GRK2 inhibitors binding RNA aptamer site; bead-bound GRK2, FAM-aptamer displacement, flow cytometry; inhibition of aptamer binding, % at 10 µM; 360 tested, under 10 active; shares compounds with GRK2 aptamer HTS;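 active means inhibition of aptamer binding above 40%, about triple the noise seen with nonglowing compounds, on plates passing quality control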;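 further: negative values mostly come from compounds that fluoresce themselves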
FAM quench SP: quenches fluorescent RNA aptamer, GRK2 hit artifact; fluorescence response vs DMSO, % at 10 µM; 360 tested, under 10 active; carboxyfluorescein RNA aptamer beads, flow cytometry quenching; stronger effect = lower value; shares compounds with GRK2 aptamer HTS;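 active means response vs DMSO under 50%, meaning signal dropped by over half, treated as fluorescence quencher; inconclusive means no clear call, values can overlap the other calls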;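 further: labelled aptamer on streptavidin beads without GRK2 as a quench counter-screen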
A number is an active result.

For O=C(CCCCCN1C(=O)[C@@H]2Cc3ccccc3CN2C1=O)Nc1ccccc1F the results were VLA-4 inh inactive, PREPL inh inactive, GRK2 aptamer HTS inactive, GASC-1 inh inactive, Pemphigus Ab inh inactive, GRK2 CP1 inactive and Aptamer quench SP inactive.
`Cc1ccc(/C=N\NC(=O)c2cncc(Br)c2)o1` gave VLA-4 inh inactive, PREPL inh inactive, GRK2 aptamer HTS inactive, GASC-1 inh inactive and Pemphigus Ab inh inactive.
`COc1ccccc1NC(=O)CCS(=O)(=O)c1ccc2c(c1)NC(=O)C(C)S2` (stereo not drawn) gave VLA-4 inh inactive, PREPL inh inactive, GRK2 aptamer HTS inactive, GASC-1 inh inactive, Pemphigus Ab inh inconclusive, GRK2 confirm 2 inactive and FAM quench SP inactive.
`Nc1nc2c(nc(N3CCCCC3)n2[C@@H]2O[C@H](CO)[C@@H](O)[C@H]2O)c(=O)[nH]1` gave VLA-4 inh inactive, PREPL inh inactive, GRK2 aptamer HTS 93, GASC-1 inh inactive, Pemphigus Ab inh inactive, GRK2 CP1 inactive and Aptamer quench SP inactive.
`O=C(O)c1c2c(nc3ccccc13)/C(=C/c1ccc(O)cc1)CC2` gave VLA-4 inh inactive, PREPL inh inactive, GRK2 aptamer HTS 67, GASC-1 inh inactive, Pemphigus Ab inh inactive, GRK2 CP1 50, Aptamer quench 1 inactive and Aptamer quench SP inactive.
For Cc1cc(C(=O)COC(=O)c2ccc(NC(=O)CC#N)cc2)c(C)n1CCc1ccc(F)cc1 the results were VLA-4 inh inactive, PREPL inh inactive, GRK2 aptamer HTS 57, GASC-1 inh inactive, GRK2 CP1 inactive and Aptamer quench SP inactive.
For CC12CCC3C(CCC4N(CCO)CCC34C)C1CCC2O (stereo not drawn) the results were VLA-4 inh inactive, PREPL inh inactive, GRK2 aptamer HTS 49, GASC-1 inh inactive, Pemphigus Ab inh inactive, GRK2 CP1 inactive and Aptamer quench SP inactive.
CC(C)CCNC(=O)C(c1ccncc1)N(Cc1cccs1)C(=O)Cn1nnc(-c2ccc(F)cc2)n1 (stereo not drawn) was read as VLA-4 inh inactive, PREPL inh inactive, GRK2 aptamer HTS inactive, GASC-1 inh inactive and Pemphigus Ab inh inactive.
c1ccc(CC2=NCCN2)cc1 was read as VLA-4 inh inactive, PREPL inh inactive, GRK2 aptamer HTS inactive, GASC-1 inh inactive and Pemphigus Ab inh inactive.
COC(=O)c1sc2nc[nH]c(=O)c2c1C was read as VLA-4 inh inactive, PREPL inh inactive, GRK2 aptamer HTS inactive, GASC-1 inh inactive and Pemphigus Ab inh inactive.
For CCCOc1ccc(C(F)(F)F)cc1NC(=O)c1cc(C)on1 the results were VLA-4 inh inactive, PREPL inh inactive, GRK2 aptamer HTS inactive, GASC-1 inh inactive and Pemphigus Ab inh inactive.
`COc1ccc(NC(=O)C2CSC(C)(C)N2C=O)cc1` (stereo not drawn) gave VLA-4 inh inactive, PREPL inh inactive, GRK2 aptamer HTS 75, GASC-1 inh inactive, Pemphigus Ab inh inactive, GRK2 CP1 inactive and Aptamer quench SP inactive.
`O=C(COC(=O)c1sc2cc(Cl)ccc2c1Cl)Nc1ncc(Cl)cc1Cl` gave VLA-4 inh inactive, PREPL inh inactive, GRK2 aptamer HTS inactive and GASC-1 inh inactive.
For COc1ccc(N2CCN(C(CNS(=O)(=O)c3ccccc3)c3ccccc3)CC2)cc1 (stereo not drawn) the results were VLA-4 inh inactive, PREPL inh inactive, GRK2 aptamer HTS 47.0, GASC-1 inh inactive, Pemphigus Ab inh inconclusive, GRK2 CP1 inactive, Aptamer quench 1 inactive and Aptamer quench SP inactive.
`COc1cccc(NS(=O)(=O)c2ccc3c(c2)NC(=O)CC(=O)N3)c1` gave VLA-4 inh inactive, PREPL inh inactive, GRK2 aptamer HTS inactive, GASC-1 inh inactive and Pemphigus Ab inh inactive.
`O=C(NC(NC1CCS(=O)(=O)C1)C(Cl)(Cl)Cl)c1cccc(Cl)c1` (stereo not drawn) gave VLA-4 inh inactive, PREPL inh inactive, GRK2 aptamer HTS 51, GASC-1 inh inactive, Pemphigus Ab inh inactive, GRK2 CP1 inactive and Aptamer quench SP inactive.
`COc1ccc(C(=O)N=C2SC3CS(=O)(=O)CC3N2c2ccccc2)cc1OC` (stereo not drawn) gave VLA-4 inh inactive, PREPL inh inactive, GRK2 aptamer HTS inactive, GASC-1 inh inactive and Pemphigus Ab inh inactive.
For CCN(C(=O)COC(=O)c1cc(=O)[nH]c2ccccc12)C1CCS(=O)(=O)C1 (stereo not drawn) the results were VLA-4 inh inactive, PREPL inh inactive, GRK2 aptamer HTS 49.0, GASC-1 inh inactive, Pemphigus Ab inh inactive, GRK2 CP1 inactive and Aptamer quench SP inactive.
For Cc1[nH]c2c(ccc3cccnc32)c1C the results were VLA-4 inh inactive, PREPL inh inactive, GRK2 aptamer HTS inactive, GASC-1 inh inactive and Pemphigus Ab inh inactive.
Screening Nn1c(Nc2ccc(Cl)cc2)nncc1=O returned VLA-4 inh inactive, PREPL inh inactive, GRK2 aptamer HTS inactive, GASC-1 inh inactive and Pemphigus Ab inh inactive.
For CC(C)Cn1c(N)c(C(=O)CSc2ccccc2)c(=O)n(C)c1=O the results were VLA-4 inh inactive, PREPL inh inactive, GRK2 aptamer HTS 47, GASC-1 inh inactive, Pemphigus Ab inh inactive, GRK2 CP1 inactive and Aptamer quench SP inactive.
`CCC[C@H]1CN(c2ccc(Br)cc2)C(=O)[C@@H]1CC(=O)Nc1ccc(OC)cc1` gave Pemphigus Ab inh inactive.
`COCCN1C(=O)N[C@@H](c2cccc(F)c2)C(C(=O)OC)=C1C` gave VLA-4 inh inactive, PREPL inh inactive, GRK2 aptamer HTS 91, GASC-1 inh inactive, Pemphigus Ab inh inactive, GRK2 CP1 inactive and Aptamer quench SP inactive.
`COc1ccccc1CNC(=O)C(=O)NCC1OCCN1C(=O)c1cccs1` (stereo not drawn) gave VLA-4 inh inactive, PREPL inh inactive, GRK2 aptamer HTS inactive, GASC-1 inh inactive and Pemphigus Ab inh inactive.
`COc1ccccc1N1CCN(C(=O)c2ccc(S(=O)(=O)N3CCCCCC3)cc2)CC1` gave VLA-4 inh inactive, PREPL inh inactive, GRK2 aptamer HTS inactive, GASC-1 inh inactive, Pemphigus Ab inh inactive, GRK2 CP1 inactive and Aptamer quench SP inactive.
For COc1cc(CCC(=O)Nc2ncc(C)s2)cc(OC)c1OC the results were VLA-4 inh inactive, PREPL inh inactive, GRK2 aptamer HTS inactive, GASC-1 inh inactive and Pemphigus Ab inh inactive.
